About 7,900 targets were measured; listed, in parts, are those with a hit and a random draw of the rest. About 0.6% of all pairs of compound and target were hits. A number with no mark means an inactive call.

UniProt O15117, sequence (O15117 whole entry, looked up): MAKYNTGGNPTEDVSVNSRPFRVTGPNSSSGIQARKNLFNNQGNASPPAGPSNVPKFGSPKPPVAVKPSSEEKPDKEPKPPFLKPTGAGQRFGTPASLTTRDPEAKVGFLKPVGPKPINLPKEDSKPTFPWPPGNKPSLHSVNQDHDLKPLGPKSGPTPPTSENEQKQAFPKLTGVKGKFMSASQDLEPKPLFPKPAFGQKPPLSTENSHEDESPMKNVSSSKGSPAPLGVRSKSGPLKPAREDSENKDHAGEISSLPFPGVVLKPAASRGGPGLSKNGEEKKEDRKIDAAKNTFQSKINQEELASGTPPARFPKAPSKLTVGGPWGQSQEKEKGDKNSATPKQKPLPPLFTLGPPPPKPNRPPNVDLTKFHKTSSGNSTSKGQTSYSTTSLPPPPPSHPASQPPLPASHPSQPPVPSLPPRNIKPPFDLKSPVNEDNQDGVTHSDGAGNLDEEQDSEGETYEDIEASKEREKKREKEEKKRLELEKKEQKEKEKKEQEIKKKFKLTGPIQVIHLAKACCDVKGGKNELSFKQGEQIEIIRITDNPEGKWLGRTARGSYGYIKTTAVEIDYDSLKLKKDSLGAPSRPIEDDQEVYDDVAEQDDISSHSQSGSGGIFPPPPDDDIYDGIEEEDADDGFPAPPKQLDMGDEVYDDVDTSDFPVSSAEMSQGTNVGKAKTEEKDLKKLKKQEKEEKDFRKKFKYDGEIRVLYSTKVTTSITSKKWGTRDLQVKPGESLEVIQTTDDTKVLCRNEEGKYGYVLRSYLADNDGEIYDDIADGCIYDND
UniProt Q13889, sequence (Q13889 whole entry, looked up): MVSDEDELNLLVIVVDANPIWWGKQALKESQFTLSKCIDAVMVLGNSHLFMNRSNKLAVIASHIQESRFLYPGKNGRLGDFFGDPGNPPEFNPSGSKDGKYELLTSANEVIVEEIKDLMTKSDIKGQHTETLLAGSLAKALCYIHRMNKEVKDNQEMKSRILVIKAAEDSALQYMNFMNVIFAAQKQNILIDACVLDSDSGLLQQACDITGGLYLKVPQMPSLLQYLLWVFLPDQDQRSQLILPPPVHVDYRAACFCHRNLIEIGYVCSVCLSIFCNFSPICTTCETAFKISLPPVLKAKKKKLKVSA
UniProt P30519, sequence (P30519 whole entry, looked up): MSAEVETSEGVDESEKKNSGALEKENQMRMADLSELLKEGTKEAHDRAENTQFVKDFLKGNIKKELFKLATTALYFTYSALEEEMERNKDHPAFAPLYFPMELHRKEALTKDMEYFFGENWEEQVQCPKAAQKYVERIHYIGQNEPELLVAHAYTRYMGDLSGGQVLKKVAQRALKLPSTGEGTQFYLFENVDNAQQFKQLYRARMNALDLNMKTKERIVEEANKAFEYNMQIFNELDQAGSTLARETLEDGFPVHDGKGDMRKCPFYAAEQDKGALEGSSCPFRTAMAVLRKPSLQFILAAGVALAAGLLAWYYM
UniProt P52655, sequence (P52655 whole entry, looked up): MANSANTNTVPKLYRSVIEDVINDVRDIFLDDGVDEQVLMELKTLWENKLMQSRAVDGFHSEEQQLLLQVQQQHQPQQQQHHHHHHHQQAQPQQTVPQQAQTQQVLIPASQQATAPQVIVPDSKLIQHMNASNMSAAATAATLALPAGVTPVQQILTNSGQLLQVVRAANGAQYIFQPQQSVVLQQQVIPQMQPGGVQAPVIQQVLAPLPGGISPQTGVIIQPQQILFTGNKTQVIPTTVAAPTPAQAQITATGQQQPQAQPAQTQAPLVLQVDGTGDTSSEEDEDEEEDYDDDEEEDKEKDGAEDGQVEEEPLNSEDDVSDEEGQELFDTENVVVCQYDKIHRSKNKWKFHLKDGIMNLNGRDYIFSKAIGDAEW
UniProt P09211, sequence (P09211 whole entry, looked up): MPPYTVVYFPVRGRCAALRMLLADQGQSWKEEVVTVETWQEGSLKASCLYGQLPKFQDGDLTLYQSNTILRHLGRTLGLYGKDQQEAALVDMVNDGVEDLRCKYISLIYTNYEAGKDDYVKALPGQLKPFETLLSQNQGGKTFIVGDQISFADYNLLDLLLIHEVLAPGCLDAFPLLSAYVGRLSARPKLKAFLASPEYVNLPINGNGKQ
UniProt P11142, sequence (P11142 whole entry, looked up): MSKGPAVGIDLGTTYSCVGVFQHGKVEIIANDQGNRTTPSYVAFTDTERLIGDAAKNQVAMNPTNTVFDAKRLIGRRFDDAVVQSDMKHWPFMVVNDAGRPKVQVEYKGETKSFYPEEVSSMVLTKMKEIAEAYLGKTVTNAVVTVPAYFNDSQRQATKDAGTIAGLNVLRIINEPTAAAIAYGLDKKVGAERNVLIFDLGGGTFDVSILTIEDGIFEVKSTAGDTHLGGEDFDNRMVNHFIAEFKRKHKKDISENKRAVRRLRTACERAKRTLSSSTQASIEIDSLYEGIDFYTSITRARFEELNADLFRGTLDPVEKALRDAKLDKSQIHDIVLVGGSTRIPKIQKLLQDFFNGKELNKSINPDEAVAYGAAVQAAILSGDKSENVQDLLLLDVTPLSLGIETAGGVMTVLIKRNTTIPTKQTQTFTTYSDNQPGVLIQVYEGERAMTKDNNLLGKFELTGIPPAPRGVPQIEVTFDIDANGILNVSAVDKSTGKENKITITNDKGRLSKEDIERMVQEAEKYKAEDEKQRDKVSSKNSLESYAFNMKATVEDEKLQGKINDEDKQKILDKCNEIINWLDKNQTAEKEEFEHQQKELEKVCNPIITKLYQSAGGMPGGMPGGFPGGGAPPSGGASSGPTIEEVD
UniProt Q9BXW9, sequence (Q9BXW9 whole entry, looked up): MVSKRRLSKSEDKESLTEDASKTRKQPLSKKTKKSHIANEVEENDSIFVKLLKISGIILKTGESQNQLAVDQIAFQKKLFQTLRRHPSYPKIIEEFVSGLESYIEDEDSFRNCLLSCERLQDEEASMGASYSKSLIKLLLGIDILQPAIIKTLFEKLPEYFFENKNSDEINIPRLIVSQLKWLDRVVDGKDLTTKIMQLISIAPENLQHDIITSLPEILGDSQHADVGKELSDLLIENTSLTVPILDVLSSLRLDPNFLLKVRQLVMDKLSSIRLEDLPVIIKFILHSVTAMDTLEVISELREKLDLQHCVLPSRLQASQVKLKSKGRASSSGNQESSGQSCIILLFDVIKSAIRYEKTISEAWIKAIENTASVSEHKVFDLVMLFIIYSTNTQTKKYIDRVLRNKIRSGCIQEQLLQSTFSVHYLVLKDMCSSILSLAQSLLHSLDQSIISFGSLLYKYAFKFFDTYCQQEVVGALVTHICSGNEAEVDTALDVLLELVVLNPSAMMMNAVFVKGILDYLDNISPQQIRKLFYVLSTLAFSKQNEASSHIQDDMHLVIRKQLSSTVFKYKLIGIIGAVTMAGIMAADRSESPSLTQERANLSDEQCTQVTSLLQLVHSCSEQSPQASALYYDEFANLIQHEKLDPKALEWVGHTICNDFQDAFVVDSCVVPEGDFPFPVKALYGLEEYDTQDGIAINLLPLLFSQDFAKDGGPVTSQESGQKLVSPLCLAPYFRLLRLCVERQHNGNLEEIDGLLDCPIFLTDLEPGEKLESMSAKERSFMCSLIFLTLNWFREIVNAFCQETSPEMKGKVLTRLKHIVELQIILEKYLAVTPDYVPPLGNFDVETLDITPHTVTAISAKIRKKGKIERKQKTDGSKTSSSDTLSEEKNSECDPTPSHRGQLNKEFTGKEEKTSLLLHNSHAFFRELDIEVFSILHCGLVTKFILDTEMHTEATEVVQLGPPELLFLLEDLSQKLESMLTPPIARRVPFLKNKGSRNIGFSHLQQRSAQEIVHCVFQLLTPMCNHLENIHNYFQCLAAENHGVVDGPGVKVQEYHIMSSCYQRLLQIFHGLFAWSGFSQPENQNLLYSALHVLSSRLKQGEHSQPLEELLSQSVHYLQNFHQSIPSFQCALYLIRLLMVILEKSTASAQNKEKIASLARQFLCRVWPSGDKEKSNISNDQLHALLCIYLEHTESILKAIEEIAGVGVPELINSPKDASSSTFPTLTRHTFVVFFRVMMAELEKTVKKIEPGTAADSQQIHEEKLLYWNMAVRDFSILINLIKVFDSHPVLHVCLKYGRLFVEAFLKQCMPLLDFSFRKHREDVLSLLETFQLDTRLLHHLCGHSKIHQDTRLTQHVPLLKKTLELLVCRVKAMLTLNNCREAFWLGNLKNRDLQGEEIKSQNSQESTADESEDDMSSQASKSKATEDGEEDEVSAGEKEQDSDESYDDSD
UniProt Q9UJY4, sequence (Q9UJY4 whole entry, looked up): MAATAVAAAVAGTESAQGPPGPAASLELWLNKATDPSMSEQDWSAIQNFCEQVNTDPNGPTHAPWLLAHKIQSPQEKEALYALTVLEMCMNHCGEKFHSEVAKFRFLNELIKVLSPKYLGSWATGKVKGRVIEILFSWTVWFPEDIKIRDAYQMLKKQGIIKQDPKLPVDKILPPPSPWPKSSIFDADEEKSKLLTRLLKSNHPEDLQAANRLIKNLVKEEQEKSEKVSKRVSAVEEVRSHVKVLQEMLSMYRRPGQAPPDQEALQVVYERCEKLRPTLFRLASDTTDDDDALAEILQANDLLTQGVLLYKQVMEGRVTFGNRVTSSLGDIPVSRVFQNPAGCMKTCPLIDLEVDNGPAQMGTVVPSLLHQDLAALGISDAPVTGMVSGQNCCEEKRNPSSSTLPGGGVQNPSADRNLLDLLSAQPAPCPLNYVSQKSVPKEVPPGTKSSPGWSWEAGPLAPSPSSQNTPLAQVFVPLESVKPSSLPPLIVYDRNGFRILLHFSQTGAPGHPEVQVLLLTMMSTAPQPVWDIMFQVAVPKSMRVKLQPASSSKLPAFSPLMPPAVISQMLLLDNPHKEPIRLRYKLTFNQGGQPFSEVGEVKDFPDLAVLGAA
UniProt P0CL80, sequence (P0CL80 whole entry, looked up): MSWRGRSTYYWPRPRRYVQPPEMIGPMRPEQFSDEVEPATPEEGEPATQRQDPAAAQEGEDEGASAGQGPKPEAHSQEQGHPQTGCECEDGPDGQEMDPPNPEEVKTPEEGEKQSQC
UniProt Q9H4G4, sequence (Q9H4G4 whole entry, looked up): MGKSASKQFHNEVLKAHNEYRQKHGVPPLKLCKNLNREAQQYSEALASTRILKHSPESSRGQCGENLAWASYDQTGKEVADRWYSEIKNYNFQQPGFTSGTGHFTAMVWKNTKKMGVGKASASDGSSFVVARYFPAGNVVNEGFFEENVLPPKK

Compound in the test: CCCCN(Cc1ccc(C(=O)NO)cc1)C(=O)Nc1ccccc1 [Nexturastat A]
Description: log2 fold change, soluble protein after heating vs DMSO (PISA); higher = thermal stabilisation; K562 cells, 10 uM, 30 min; active = over 0.2 and 3.5 SD of the protein, either way, in both replicates (recomputed). The method in brief: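 Values are thermal stability changes relative to control samples and are taken from duplicates. They are stated as log2 fold changes. Before quantification by TMTpro 16plex LC-MS/MS with equalised channel sums, K562 cells at 2×10^6 cells/mL were treated with 10 μM compound for 30 min, heated in aliquots for 3 min across 48°C-58°C, pooled, extracted in PBS with 0.5% NP-40 at 4°C, and centrifuged at 21,000xg for 90 min to give the soluble supernatant.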
Regarding GIGYF2 (UniProt Q6Y7W6), the log2 fold change is 0.05. With HSPA8 (UniProt P11142), the log2 fold change is -0.011. In the case of FNTA (UniProt P49354), the log2 fold change is -0.063.

Turning to HOMER1 (UniProt Q86YM7), the log2 fold change was -0.138. With GTF2A1 (UniProt P52655) the figure was 0.077. With GNG5 (UniProt P63218) the figure was 0.068; with FYB1 isoform 3 (UniProt O15117), 0.011; with GDPD1 (UniProt Q8N9F7), -0.026. FNTB (UniProt P49356): the log2 fold change was -0.041. Consider HECTD1 (UniProt Q9ULT8), for which the log2 fold change is 0.273 (active).

GGA2 (UniProt Q9UJY4): the log2 fold change is 0.582 (active). Consider GCDH (UniProt Q92947), for which the log2 fold change was -0.007. Regarding GABARAPL2 (UniProt P60520), the log2 fold change is -0.122. On to GNB2 (UniProt P62879), for which the log2 fold change was -0.023.

For FBXO3 (UniProt Q9UK99), the log2 fold change is -0.043. As for FKBP7 (UniProt Q9Y680), the log2 fold change was 0.002. Consider GALNT4 (UniProt Q8N4A0), for which the log2 fold change is -0.049. With HMOX2 (UniProt P30519) the figure was -0.023; with ICAM1 (UniProt P05362), 0.02. With GDI1 (UniProt P31150) the figure was -0.051; with FANCD2 isoform 1 (UniProt Q9BXW9), -0.09; with GBF1 (UniProt Q92538), 0.078. With GAGE12F (UniProt P0CL80) the figure was 0.036. On to IFT80 isoform 3 (UniProt Q9P2H3), for which the log2 fold change is -0.021. On to FBXO42 (UniProt Q6P3S6), for which the log2 fold change is -0.072. As to HMGN2 (UniProt P05204), the log2 fold change is -0.016. With HADHA (UniProt P40939), the log2 fold change is -0.1. Under HEATR5B (UniProt Q9P2D3) stands 0.219 (active). With GLIPR2 (UniProt Q9H4G4) the figure was 0.062; with GNS (UniProt P15586), -0.03.

Take HIP1R (UniProt O75146): the log2 fold change was -0.047.

Take HADHB (UniProt P55084): the log2 fold change was -0.085. On to GSTP1 (UniProt P09211), for which the log2 fold change was -0.108. Consider FECH isoform 2 (UniProt P22830), for which the log2 fold change is -0.123. On to GTF2H3 (UniProt Q13889), for which the log2 fold change was 0.016.
